Test results: PubChem BioAssay AID1851 (National Center for Advancing Translational Sciences (NCATS), 2009)
About 5,100 (32%) of roughly 16,000 compounds were called active. Inconclusive results (about 25%) are left out. The list shows a part of the results. Unmarked numbers belong to inactive results. Calls follow the shape of the dose curve; as a rule, active = well fitted curve in the direction sought with a large enough effect; inconclusive = small, poorly fitted or top-dose-only effect, or effect the other way; inactive = no such curve, though single readings can be large or run the other way.

target: Cytochrome P450 3A4 (Homo sapiens) (UniProt P08684); assay: Cytochrome panel assay with activity outcomes; conditions: recombinant CYP, pro-luciferin dealkylation, luminescence, p450-cyp3a4; series mostly up to 57.1 µM; activity, negative = inhibition: at the top concentration
% is scaled to controls: 0 for no effect and ±100 for the full control effect.

Sequence of Cytochrome P450 3A4 (Homo sapiens) (P08684 whole entry, looked up): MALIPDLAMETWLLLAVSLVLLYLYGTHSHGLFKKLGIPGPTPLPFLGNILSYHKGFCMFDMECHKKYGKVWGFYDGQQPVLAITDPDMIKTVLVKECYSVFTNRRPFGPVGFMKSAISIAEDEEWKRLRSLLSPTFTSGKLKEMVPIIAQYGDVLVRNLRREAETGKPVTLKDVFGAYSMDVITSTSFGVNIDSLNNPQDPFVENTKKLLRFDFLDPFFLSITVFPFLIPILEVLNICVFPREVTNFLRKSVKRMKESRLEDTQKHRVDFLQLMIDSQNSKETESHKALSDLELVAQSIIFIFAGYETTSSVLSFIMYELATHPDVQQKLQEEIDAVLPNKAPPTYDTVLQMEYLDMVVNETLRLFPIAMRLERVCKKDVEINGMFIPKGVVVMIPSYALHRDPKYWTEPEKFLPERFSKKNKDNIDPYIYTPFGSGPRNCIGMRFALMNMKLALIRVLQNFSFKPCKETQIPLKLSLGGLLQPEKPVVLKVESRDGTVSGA

Row | SMILES | activity, negative = inhibition | AC50
1 | Cc1cc([N+](=O)[O-])nn1Cc1ccccc1F | -21.8% | –
2 | CCOC(=O)c1sc(NC(=O)CSc2n[nH]c(-c3ccc(Cl)cc3Cl)n2)c(C#N)c1C | – | 10 µM (active)
3 | CCN1CCCCC(=N/O)/C(=N/O)CCCC1 | -9.74% [at 11.4 µM] | –
4 | CCNc1ncc2nc(-c3ccc(F)cc3)c(=O)n(CCOC)c2n1 | 13.3% | –
5 | O=C(c1cn(-c2ccccc2)nc1-c1cccs1)N1CCOCC1 | – | 15.8 µM (active)
6 | c1ccc(CCNCc2ccco2)nc1 | -15.3% [at 11.4 µM] | –
7 | CSc1ccc(CNc2ccc(C)c(C)c2)cc1 | – | 12.6 µM (active)
8 | O=C(N/N=C1\CCCc2ccccc21)c1ccc([N+](=O)[O-])cc1Cl | -11.3% [at 2.29 µM] | –
9 | C/C(=N\OC(=O)c1ccccc1F)c1nccs1 | -4.04% | –
10 | COc1ccccc1-c1ccc2ncnc(N3CCOCC3)c2c1 | – | 6.31 µM (active)
11 | CC1CCC(C(=O)O)([C@H](Br)C(=O)O)CC1 (some centres undefined) | -2.61% [at 11.4 µM] | –
12 | C=C(C)COc1ccc(-c2n[nH]c(C)c2-c2ccc(OC)cc2)c(O)c1 | – | 10 µM (active)
13 | Cc1cc(C)n2nc(SCc3cc(=O)oc4ccc5ccccc5c34)nc2n1 | – | 2.24 µM (active)
14 | FC(F)(F)c1ccccc1-c1cc(NCCN2CCOCC2)ncn1 | 28% | –
15 | Cc1ccc(-n2c(SCC(=O)NCc3ccco3)nc3sc4c(c3c2=O)CC(C)(C)SC4)cc1 | – | 2 µM (active)
16 | O=C(c1cnccn1)N1CCC2(CCN(Cc3nccs3)CC2)CC1 | – | inactive
17 | COc1ccc(-c2nc3cnc(OC)nc3n(C)c2=O)cc1 | – | 25.1 µM (active)
18 | CC(=O)N1CCC2(CC1)CN(c1ccccc1)C2 | -17.8% | –
19 | N#CC(CC(=O)O)=C(c1ccccc1)c1ccccc1 | 5.39% [at 11.4 µM] | –
20 | COc1ccc(CNc2ccnc(-c3cccc(C#N)c3)n2)c(OC)c1 | – | 2 µM (active)
21 | Cc1ccc(NC(=O)CCc2ccc(S(=O)(=O)NC3CCCCC3)cc2)cc1 | – | 0.891 µM (active)
22 | COc1cccc(OC)c1/C(O)=C(\C#N)c1nc2ccccc2[nH]1 | – | 2 µM (active)
23 | CSc1nc(C)c(CCOC(=O)c2cccc(C)c2)c(=O)[nH]1 | -7.19% | –
24 | COCCN1C(=O)c2ccccc2C(C(=O)Nc2ccc3c(c2)OCCO3)C1c1ccc(F)cc1 (centres undefined) | -22.8% [at 2.29 µM] | –
25 | COc1ccc(C(=O)c2ccccc2)c(O)c1 | -12.2% [at 25.6 µM] | –

Row | SMILES | activity, negative = inhibition | AC50
26 | CC(C)(C)c1cc(/C=C(\C#N)C(N)=S)cc(C(C)(C)C)c1O | – | 3.98 µM (active)
27 | O=C1c2ccccc2C(=O)c2c(NC3CCCCC3)ccc(Nc3ccc(S(=O)(=O)O)cc3)c21 | -21.4% [at 11.4 µM] | –
28 | O=C(N/N=C/c1ccc(O)cc1)c1csc2ccccc12 | -23.9% [at 11.4 µM] | –
29 | COc1cccc(-c2nc(N(C)C)c3ccccc3n2)c1 | – | 5.01 µM (active)
30 | O=c1cc(-c2ccccc2)[nH]n1-c1ccc([N+](=O)[O-])cc1 | – | 14.1 µM (active)
31 | Cn1cccc1C(=O)N1CCC2(CC1)CN(Cc1ccc(C#N)cc1)C2 | 16.5% | –
32 | Cc1cc(NC(=O)CN2C(=O)NC(C)(c3ccc(OC(F)F)cc3)C2=O)no1 (centres undefined) | -24.5% | –
33 | Cc1ccc(NS(=O)(=O)c2cc(C(=O)NCc3ccccn3)ccc2Cl)cc1 | – | 3.98 µM (active)
34 | O=C(CCC(=O)Nc1ccccc1)NNC(=O)c1cccs1 | 9.11% [at 2.29 µM] | –
35 | CCCCNC(=O)CSc1nc2ccccc2c(=O)n1CCNC(C)=O | – | 25.1 µM (active)
36 | CN(C)C(=O)c1ccc(-c2cncnc2NCc2ccccc2)cc1 | – | 2.51 µM (active)
37 | CCN(CC)C(=O)c1cc2cc([N+](=O)[O-])ccc2s1 | 20.4% [at 11.4 µM] | –
38 | CC(C)CC(=O)N1CCN(Cc2cccc(F)c2)CC1 | -12.1% | –
39 | O=C(NNC(=O)c1ccncc1)c1ccncc1 | -9.5% [at 11.4 µM] | –
40 | Cc1cc2c(=O)[nH]c(N)nc2nc1C | -3.61% [at 11.4 µM] | –
41 | COCC(C)NCc1cccc([N+](=O)[O-])c1 (centres undefined) | -12% | –
42 | Clc1ccc(Sc2ccc(/C=N/n3cnnc3)o2)cc1 | – | 1.12 µM (active)
43 | C=CCn1c(SCC(=O)NC2CCCCC2)nnc1C1CCCCC1 | – | 8.91 µM (active)
44 | Cc1cc(C)c(C#N)c(SCC(=O)C(C)(C)C)n1 | -0.356% [at 2.29 µM] | –
45 | CCN(CC)Cc1c(O)c(Cl)cc2c3c(c(=O)oc12)CCCC3 | -27.4% | –
46 | COc1ccccc1CNc1ncnc2ccc(-c3ccccc3CN(C)C)cc12 | – | 12.6 µM (active)
47 | O=C(CSc1ccccc1)Nc1ccc(N2CCN(c3ccccc3)CC2)c(F)c1 | -8.27% [at 11.4 µM] | –
48 | COc1ccccc1CCn1c(=O)c(-c2cn(C)c3ccccc23)nc2cncnc21 | – | 2.51 µM (active)
49 | CC[N+](CC)(CC)CC[C@](O)(c1ccccc1)C1CCCCC1 | -16.7% [at 25.6 µM] | –
50 | COc1ccccc1CN1CC[C@@]2(CCCN(C(=O)c3ccco3)C2)C1 | – | 20 µM (active)

Row | SMILES | activity, negative = inhibition | AC50
51 | C[C@H](NC(=O)/C(C#N)=C/c1ccc(O)c(O)c1)c1ccccc1 | – | 3.16 µM (active)
52 | Clc1ccc(-c2ccnc(Oc3cc(Cl)ccc3Cl)n2)cc1 | -6.59% | –
53 | CC(=O)OC[C@@H]1O[C@@H](O/N=C2/C[C@@H](O)[C@@H](O)[C@@H]3[C@H]4C(=O)N(c5ccc(F)cc5F)C(=O)[C@@H]4CC[C@H]23)[C@H](OC(C)=O)[C@H](OC(C)=O)[C@@H]1OC(C)=O | -23.8% [at 11.4 µM] | –
54 | Cc1ccccc1OCCCN1CCCC1 | -1.3% | –
55 | C[C@@H](C(=O)NCc1ccccn1)[C@@H]1C[C@@]1(C)[C@@H](NC(=O)OCc1ccccc1)c1ccccc1 | – | 10 µM (active)
56 | COC(=O)[C@@]1(Cc2ccc(F)cc2)[C@H]2c3cc(C(=O)N4CCCC4)n(Cc4cccc5ccccc45)c3C[C@H]2CN1C(=O)c1ccccc1 | – | 2 µM (active)
57 | Clc1ccc(CSc2nnc(-c3sccc3-n3cccc3)o2)cc1 | – | 6.31 µM (active)
58 | COc1ccc2c(c1)CCC1[C@@H]2CCC2(C)[C@@H](NCCCCCCN3C(=O)C=CC3=O)CC[C@@H]12 (some centres undefined) | 3.28% | –
59 | O=C(O)c1ccccc1N/N=C\c1ccnc2ccccc12 | -0.0882% [at 2.29 µM] | –
60 | Cc1cccc(NC(=O)CCS(=O)(=O)c2cccc3nsnc23)c1C | -25.6% [at 2.29 µM] | –
61 | COc1ccc(-c2nc3cnc(N4CCOCC4)nc3n(CCc3ccccc3)c2=O)cc1 | -9.07% | –
62 | COc1ccc(C(=O)N2CCC[C@@]3(CCN(Cc4ccccc4)C3)C2)cc1 | – | 10 µM (active)
63 | Clc1ccc(C2=C3CCCCn4c(-c5ccccc5)c[n+](c43)C2)cc1 | -17% | –
64 | O=C(NN=C1c2ccccc2-c2ccccc21)c1ccccn1 | – | 14.1 µM (active)
65 | CCC(=O)c1ccc(OCC(O)CN(CCc2ccccc2)Cc2ccccc2)cc1 (centres undefined) | -6.18% | –
66 | Fc1ccc(SCCc2ccncc2)cc1 | – | 3.55 µM (active)
67 | Cc1c(Br)cc(C(=O)NC2CCCCC2)c(C)c1C | -5.25% [at 2.29 µM] | –
68 | CC(C)OC(=O)c1cccc(C(=O)Oc2ccc(Br)cc2)n1 | 3% | –
69 | COc1ccccc1CCn1c(=O)c(-c2ccc(F)c(F)c2)nc2cncnc21 | – | 3.16 µM (active)
70 | Cn1c(=O)c2[nH]c(C3CCCC3)nc2n(C)c1=O | -5.26% | –
71 | O=C(NC1CCCCC1)C(c1cccs1)N(Cc1cccs1)C(=O)c1ccco1 (centres undefined) | – | 3.16 µM (active)
72 | COc1ccc(-n2c(=O)c(-c3cccs3)nc3cnc(N4CCNCC4)nc32)cc1 | – | 15.8 µM (active)
73 | O=c1c(-c2ccccc2)c(O)c2cccc3c2n1CCC3 | – | inactive
74 | CO[C@@H](NC(N)=O)C(=O)O | -10.7% [at 11.4 µM] | –
75 | CCC/C=C(\CCC)C(NS(=O)(=O)c1cccc2cccnc12)c1ccc(-c2ccccc2)cc1 (centres undefined) | – | 3.16 µM (active)

Row | SMILES | activity, negative = inhibition | AC50
76 | N#Cc1cccc(-c2cc(NCc3ccccc3)ncn2)c1 | -12.5% | –
77 | CCC(=O)NC(Nc1sc2c(c1C(=O)OC)CCCC2)(C(F)(F)F)C(F)(F)F | -7.25% [at 2.29 µM] | –
78 | O=C(Nc1ccc2c(c1)Cc1ccccc1-2)[C@@H]1[C@H](C(=O)O)[C@]2(Cl)C(Cl)=C(Cl)[C@@]1(Cl)C2(Cl)Cl | -22% [at 11.4 µM] | –
79 | CC1(C)O[C@@H]2O[C@H]([C@H](O)CO/N=C3/[C@H]4O[C@@H]4[C@@H](O)[C@H]4[C@H]3CCn3c(=O)n(-c5ccccc5)c(=O)n34)[C@@H](O)[C@@H]2O1 | -8.83% [at 11.4 µM] | –
80 | CC(=O)n1nc(-c2ccco2)nc1N | -8.68% | –
81 | O=C(c1cc(C(F)(F)F)cc(C(F)(F)F)c1)N1CCC[C@@]2(CCN(c3ccncc3)C2)C1 | – | 6.31 µM (active)
82 | CCNc1ncc2nc(-c3ccc(F)cc3)c(=O)n(CCC#N)c2n1 | -24.5% | –
83 | ClC(Cl)(Cl)C(N1CCN(c2ccccc2)CC1)N1CCN(c2ccccc2)CC1 | -3.89% [at 11.4 µM] | –
84 | COCCn1c(=O)c(CCc2ccccc2)nc2cnc(OC)nc21 | – | 12.6 µM (active)
85 | CC(=O)NCCNc1ncnc2ccc(-c3ccc(C(=O)N(C)C)cc3)cc12 | -20% | –
86 | C=CCSc1ccsc1C(=O)O | -6.67% | –
87 | C[N+](C)(C)CC[N+]1(C)Cc2c(Cl)c(Cl)c(Cl)c(Cl)c2C1 | -12.8% | –
88 | COC(=O)C1C(=O)C2=C(CC1C)NC(=O)CC2c1cccc(C)c1 (centres undefined) | – | 14.1 µM (active)
89 | C=CCSc1nnc(-c2cc3c(C(F)(F)F)nn(C)c3s2)n1C | – | 8.91 µM (active)
90 | CC(C)CCN1CC(C(=O)N2CCN(c3ccc(F)cc3)CC2)CC1=O (centres undefined) | -17.8% | –
91 | O=C(Oc1ccc2ccccc2c1Br)N1CCCCCC1 | – | 14.1 µM (active)
92 | CCCCCCCCn1cc(C(C)=O)c(=O)[nH]c1=O | -12.5% [at 2.29 µM] | –
93 | CC(C)NC(=O)N1CC[C@@]2(CCCN(C(=O)c3cccn3C)C2)C1 | 3.62% | –
94 | CCOC(=O)C1=C(C)NC(=S)NC1c1cccc(O)c1 (centres undefined) | – | 1 µM (active)
95 | CC(CO)Nc1nc(SCc2ccccc2)nc2sc3c(c12)CCC3 (centres undefined) | – | 14.1 µM (active)
96 | O=C(O)C1CCN(c2ncccn2)CC1 | -12.1% | –
97 | COC(=O)c1nnn(Cc2ccccc2)c1N | -10.5% | –
98 | COc1cccc(-c2nccc(NCc3cccs3)n2)c1 | – | 5.01 µM (active)
99 | O=C(O)[C@@H]1Cc2c([nH]c3ccccc23)[C@@H](CCCCO)N1 | 1.47% [at 11.4 µM] | –
